Screening results: PubChem, National Center for Advancing Translational Sciences (NCATS)
This is a sample that favours compounds with a hit; in the whole collection about 2.4% have one here.
Cruzain Triton: cruzain (T. cruzi) inhibition with detergent; P25779; purified cruzain, Z-FR-AMC fluorescence, 0.01% Triton; Potency, µM, for the others: max response, negative = inhibition, most hits filed as inhibitors; 200,000 tested, 0.43% active; AID 1478;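 also: plate controls were neutral wells for no effect and buffer without enzyme for full effect; nearly all actives have a fitted effect of over 40% in size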
Target sequence (P25779 123-467 limits assumed): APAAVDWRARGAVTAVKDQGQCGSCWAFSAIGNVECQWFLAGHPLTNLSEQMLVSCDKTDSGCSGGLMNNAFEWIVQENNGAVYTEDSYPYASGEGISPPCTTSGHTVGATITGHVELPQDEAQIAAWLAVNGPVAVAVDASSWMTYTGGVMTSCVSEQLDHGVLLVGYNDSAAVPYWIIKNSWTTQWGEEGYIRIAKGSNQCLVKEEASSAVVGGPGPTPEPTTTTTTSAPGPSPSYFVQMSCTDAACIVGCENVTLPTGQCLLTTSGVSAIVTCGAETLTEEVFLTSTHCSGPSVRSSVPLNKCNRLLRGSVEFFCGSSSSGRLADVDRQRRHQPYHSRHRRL
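Steps: dispense cruzain (1.5 nM final) in acetate buffer pH 5.5 with DTT and 0.01% Triton X-100; pin-transfer compounds; incubate 15 min RT; add Z-FR-AMC (2 uM final); read fluorescence every 30 s, using the 60 s intensity change.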
Cruzain inh noDet: inhibitors of Trypanosoma cruzi cruzain without detergent; AID 1476; 200,000 tested, 2.3% active; P25779; purified cruzain, Z-FR-AMC fluorescence, no detergent; Potency, µM, for inactives: max response, negative = inhibition, actives largely listed as inhibitors;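 also: plate controls were enzyme without inhibitor for no effect and buffer without enzyme for full effect; nearly all actives have a fitted effect of over 40% in size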
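Detergent-free condition (0.00005% Triton X-100) in acetate buffer pH 5.5 with DTT. 1.5 nM enzyme and compound were pre-mixed 15 min, then 2 uM Z-FR-AMC substrate added; reaction progress from fluorescence change between first and third reads (60 s).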
The depositor's hits bear a star; ? = inconclusive; ! = a repeat was not active. Calls follow the shape of the dose curve; as a rule, active = well fitted curve in the direction sought with a large enough effect; inconclusive = small, poorly fitted or top-dose-only effect, or another doubt; inactive = no such curve, though single readings can be large; an effect the other way counts as inactive or inconclusive. Potency is read from the fitted curve at half-maximal effect.

SMILES | Cruzain Triton | Cruzain inh noDet
O=C(Nc1nc(-c2ccco2)c(-c2ccco2)s1)C1CCC1 | -9.2% | -6.0%
Cc1ccc(-c2csc(NC(=O)CCCc3cccs3)n2)cc1 | -0.1% | 7.94µM*
COC(=O)c1ccccc1NC(=O)CSc1nc(O)cc(=O)n1C1CCCC1 | -1.6% | ?
CC(C)(C)OC(=O)N[C@@H](Cc1c[nH]c2ccccc12)c1nnc(SCC(N)=O)o1 | 3.3% | 12.9%
COc1ccc(C(=O)Nc2ccc3c(c2)CCCN3S(=O)(=O)c2ccc(C)cc2)cc1 | -2.7% | ?
COc1ccc(-n2c(-c3cccc(F)c3)nc3c(cnn3-c3ccc(C)cc3)c2=O)cc1 | -1.3% | 2.8%
CCn1c2ccccc2c2cc(NC(=O)C3CCN(S(=O)(=O)c4cccs4)CC3)ccc21 | 1.8% | ?
CN(C(=O)COC(=O)CNC(=O)c1sc2ccccc2c1Cl)c1ccccc1 | 8.91µM* | 7.94µM*
N#Cc1c(-c2cccs2)cc(-c2cccnc2)nc1N | -10.7% | -10.5%
Cc1nc(N2CCCC2)ncc1C(=O)Nc1ccc(F)cc1F | 1.1% | 0.4%
CSc1nc2c(sc3ccccc32)c(=O)n1Cc1ccc(C)cc1 | 2.2% | 10.5%
COc1ccc(C(CC(=O)O)NC(=O)C2CCCCC2)cc1 (configuration not stated) | 3.5% | -5.5%
Fc1ccccc1COc1ccc(/C=N/NC(=S)NCc2ccccc2)cc1 | -0.9% | 6.31µM*
N#CCCn1c(=O)c(-c2ccccc2)nc2cnc(N3CCOCC3)nc21 | 2.5% | 9.1%
CN1C[C@@H](CO)C=C2c3cccc4[nH]cc(c34)CC21 (some centres not stated) | 7.8% | 39.8µM*
CCc1ccccc1NC(=O)C(CC)Sc1nc2cc3c(cc2c(=O)n1Cc1ccco1)OCO3 (configuration not stated) | 8.2% | 2.7%
O=C(Nc1nc(-c2cccc(Br)c2)cs1)Oc1ccccc1 | 0.9% | ?
Cc1cc2cc(CN(Cc3cccs3)C(=S)NCc3ccco3)c(=O)[nH]c2cc1C | -5.1% | ?
O=C(NCc1ccco1)c1ccc2c(=O)n(CCC3=CCCCC3)c(=O)[nH]c2c1 | -0.1% | 15.8µM*
COc1ccc(/C=N/N2C(=O)c3ccccc3C2=O)cc1 | 0.0% | -1.6%
O=C(CSc1nnc(-c2ccc(F)cc2)c2ccccc12)Nc1ccccc1Cl | -4.9% | 15.8µM*
COc1cccc(CNC(=O)c2cc(C)nc3c2c(C)nn3-c2cccc(F)c2)c1 | -5.5% | 0.8%
COc1ccc2[nH]cc(CCNc3ncnc4ccc(-c5ccc6c(c5)OCO6)cc34)c2c1 | -0.3% | 31.6µM*
COc1cc2nc(NC(=O)c3ccc(S(=O)(=O)N4CCc5ccccc54)cc3)sc2cc1OC | -2.0% | -28.4%
CCOc1ccccc1CNC(=O)c1cnc2sc(N(CC)CC)nn2c1=O | -2.7% | -6.4%
SMILES | Cruzain Triton | Cruzain inh noDet
COc1cccc(-n2c(SCC(=O)Nc3c(C)cc(C)cc3C)nc3c([nH]c4ccccc43)c2=O)c1 | -0.9% | -23.6%
CCOc1ccc2c(c1)nc(SCC(=O)c1ccc(Br)s1)n2C | 4.0% | 25.1µM*
CCn1c(O)c(/C=C2\C=NN=C2c2ccc(C)cc2)sc1=S | -5.0% | 12.6µM*
CCCN(CC1CC1)c1nc(C)nc(Nc2c(Cl)cc(Cl)cc2Cl)c1Cl | -1.7% | 25.1µM*!
O=C(Nc1ccccc1)C(=O)c1cn(CC(=O)N2CCCCC2)c2ccccc12 | -8.5% | -20.3%
COc1ccc(C=O)cc1 | 7.7% | 5.5%
CC1CCCCC1NC(=O)COC(=O)c1ccccc1NC(=O)c1ccco1 (configuration not stated) | 2.5% | -0.5%
CCOC(=O)Cn1c(=O)n(-c2ccccc2OC)c2nc(-c3ccccc3C)nc(C(N)=O)c21 | -4.9% | ?
Cc1ccc(C(=O)NC(=S)Nc2ccc(-c3cc4ccccc4oc3=O)cc2)c(C)c1 | -1.4% | ?
CCc1cc2ccc(OC)cc2nc1SCC(=O)Nc1cc(C)on1 | 6.7% | 10µM*
CC(C)c1ccc(CNCCSc2nnnn2-c2ccccc2)cc1 | 2.3% | 12.9%
O=c1cc(CN2CCN(c3ccccc3)CC2)c2cc(O)c(-c3ccccc3)cc2o1 | -2.0% | 10µM*
CCOC(=O)c1c(NC(=O)CSc2c[nH]c3ccccc23)sc2c1CCCC2 | -0.7% | 25.1µM*
Cc1c(/C=N/NC(=O)CNc2ccccc2)c2ccccn2c1C(=O)c1ccc(Cl)cc1 | -4.1% | ?
COCCn1c(=O)c(-c2cccs2)nc2cnc(Oc3cccc(Cl)c3)nc21 | 1.1% | 6.3%
CCc1nc2ccc(C(=O)NCCc3ccc(OC)c(OC)c3)cc2nc1CC | 0.7% | 23.1%
C=Cc1ccc(CSc2nc(-c3ccc(OC)cc3)nc3c2Cc2c(CO)cnc(C)c2O3)cc1 | -2.4% | 3.3%
COc1ccc(NC(=O)C2CCN(S(=O)(=O)c3c(C)noc3/C=C/c3cccs3)CC2)cc1 | -2.0% | -10.3%
CN(C)c1ccc(CNC(=O)Cc2ccc(NC(=O)N3CCCCc4ccccc43)cc2)cc1 | -1.1% | 2.2%
O=C(NCCc1ccccc1Cl)c1ccc(Cn2c(=O)c3cccn3c3cccnc32)cc1 | 2.3% | -1.6%
CCOC(=O)c1c(NC(=O)C2=C(C)NC(=S)NC2c2ccc(CC)cc2)sc(C)c1C (configuration not stated) | -4.7% | 10µM*
COc1ccc(NC(=O)Cn2cc(S(=O)(=O)c3ccccc3)c(=O)c3cc(C)ccc32)cc1Cl | -4.0% | 25.1µM*
CC1=NN(c2ccccc2)C(=O)/C1=C\c1cc(C)n(-c2ccccc2)c1C | -8.8% | ?
Cc1oc(C)c2c(=O)cc(-c3ccc4c(c3)OCO4)cc(OC(=O)c3ccccc3Br)c12 | -9.5% | 15.8µM*
Cc1cc(C)c(NC(=O)c2nc3ccccc3nc2N2CCCCC2)c(C)c1 | 2.1% | -4.1%
SMILES | Cruzain Triton | Cruzain inh noDet
Cc1nc2cc(NC(=O)N3CCN(c4ccccn4)CC3)ccc2o1 | 7.8% | 2.8%
Cc1ccc(NC(=O)Cn2nc(-c3ccccc3)nc(Cc3ccc(Cl)cc3)c2=O)cc1 | 1.4% | 25.1µM*
Cc1ccccc1NCC(=O)N/N=C/c1c(C)c(C(=O)c2ccc(Cl)cc2)n2ccccc12 | -9.3% | 7.94µM*
O=C(COC(=O)CNS(=O)(=O)/C=C/c1ccccc1)NC1CCS(=O)(=O)C1 (configuration not stated) | -26.8% | -22.5%
CC(C)CCNC(=O)CN1C(=O)c2cccnc2Oc2ccccc21 | -2.9% | 7.0%
c1cncc(-c2nnc(SCc3nc4ccccc4[nH]3)o2)c1 | -1.7% | ?
COc1ccc(/C=N/NC(=S)Nc2ccccc2)cc1COc1ccc(F)cc1 | -8.9% | 7.94µM*
CCOP(=O)(OCC)C(C#N)=C1SCN(c2ccc(Cl)cc2)CS1 | -8.6% | 12.6µM*
COc1ccc2[nH]cc(CCNc3nc(-c4ccc(C(=O)N(C)C)cc4)nc4ccccc34)c2c1 | -4.3% | -3.9%
CCCC(=O)Nc1ccc(-c2ccc(NC(=O)CCC)cc2)cc1 | -0.7% | 12.6µM*
COc1ccc(C(=O)Cn2c(=O)n3nc(CCn4nc(C)cc4C)nc3c3cc(OC)c(OC)cc32)cc1 | 3.0% | 2.2%
Cc1coc2c(C)c3oc(=O)c(CC(=O)NCc4ccccc4)c(C)c3cc12 | 0.0% | -8.5%
Cc1ccc(S(=O)(=O)N2CCCc3cc(NC(=O)c4ccc(C(F)(F)F)cc4)ccc32)cc1 | -3.8% | ?
